Source: PubChem BioAssay
Calls of active or inactive are those of the source.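 Rule for the calls, unless noted: active = inhibition above 50%; inactive = the rest.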

Experiment: antimalarial activity against Dd2 strain (AID 2302;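 active = growth inhibition above 50% at the single 2 µM test dose, taken to imply half-maximal potency below 2 µM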;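 note: 0% = DMSO untreated growth and 100% = chloroquine plus artemisinin killed control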)
Conditions: P. falciparum Dd2 in RBCs, LDH growth readout, 72 h; at 2 µM; stronger effect = higher value

SMILES	growth inhibition
CCc1c(C)nc(-n2nc(C)cc2NC(=O)c2cccc3ccccc23)[nH]c1=O	89% (active)
COc1ccc2c(=O)c3ccc(OC)cc3[nH]c2c1	75% (active)
NS(=O)(=O)c1ccccc1Nc1nc(Nc2ccc(N3CCOCC3)cc2)nc2c1CCC2	99% (active)
Nc1nonc1-c1nc2c(-c3cccc(Cl)c3)nccc2n1CCCNC(=O)Cc1ccc(Cl)cc1	92% (active)
Cc1ccc(O)c(C(=O)c2cnc3c(c2)c(-c2ccc(F)cc2)c(C#N)c(=O)n3C)c1	56% (active)
Cc1noc(C)c1-c1cccc(CNCc2ccc(-c3ccc(-c4nc5ccc(C(F)(F)F)cc5[nH]4)s3)cc2)c1	99% (active)
COc1ccc2nccc(N3CCC(O)(CCNCc4ccc5c(n4)NC(=O)CO5)CC3)c2n1	24% (inactive)
COc1ccc(NC(=O)[C@H](Cc2ccccc2)Nc2cc(C)nc(NCCN3CCCC3)n2)cc1	3% (inactive)
CCOc1cc2ncnc(Nc3cc(Cl)c(Cl)c(Cl)c3)c2cc1OCC	98% (active)
Cc1cccc(Nc2nccc(NCC(O)c3ccc(C(F)(F)F)cc3)n2)c1 (configuration not stated)	54% (active)
Cn1cncc1C(=O)Nc1cccc(-c2ccc(-c3nc4ccccc4[nH]3)cc2)c1	11% (inactive)
CCN(CC)CC(O)Cc1c2ccc([N+](=O)[O-])cc2nc2cc(OC)c(OC)cc12 (configuration not stated)	37% (inactive)
O=C(Nc1ccccc1F)NC1CCN(c2ccnc(Nc3ccc(F)cc3)n2)C1 (configuration not stated)	74% (active)
O=C(NCCN1CCN(S(=O)(=O)c2ccc(OC3CCNCC3)c(Br)c2)CC1)c1ccc(Cl)c(Cl)c1	-3% (inactive)
O=C(/C=C/c1ccc(Cl)c(Cl)c1)NCCCCCCN1CCCN(C(=O)Nc2ccc(Cl)c(C(F)(F)F)c2)CC1	24% (inactive)
C[C@@H](Oc1cc(-n2cnc3ccc(OCC4CCN(S(C)(=O)=O)CC4)cc32)sc1C(N)=O)c1ccccc1C(F)(F)F	50% (active)
c1cc(CNCC2CCCO2)cc(-c2ccc(-c3nc4ccccc4[nH]3)s2)c1 (configuration not stated)	30% (inactive)
COC(=O)c1cccc(CNCc2ccc(-c3ccc(-c4nc5c(C)cccc5[nH]4)s3)cc2)c1	64% (active)
COc1ccc(NC(=O)NC2CCN(CCCOc3cc(C)nc4ccccc34)CC2)cc1OC	9% (inactive)
COc1cccc(NC(=O)c2ccc(NCCCN3CCC(C)CC3)c([N+](=O)[O-])c2)c1	46% (inactive)
Nc1c2ccccc2nc2cc(Cl)ccc12	86% (active)
COc1ccc2nccc(N3CCC(CCNCc4ccc5c(n4)NC(=O)CO5)CC3)c2n1	72% (active)
Cc1cc(N(C)C)nc(Nc2ccc(NC(=O)c3ccccc3C)cc2)n1	16% (inactive)
CN1CCN(c2cc(NC(=O)c3ccc(-c4ccc(Cl)cc4)cc3)ccc2Cl)CC1	33% (inactive)
Oc1ccc(CCNc2nc(N/N=C/C=C/c3ccc(Cl)cc3)nc(N3CCNCC3)n2)cc1	52% (active)
COc1ccc2nccc(N3CCC(SCCNCc4cc5c(cn4)OCCO5)C3)c2n1 (configuration not stated)	100% (active)
COc1ccc2nccc([C@@H](O)CN3CCC(NCc4ccc5c(c4)NC(=O)CO5)CC3)c2c1	6% (inactive)

Experiment: HepG2 cytotoxicity, primary screen, cytotoxicity control for P. falciparum antimalarial project, cell-based, ATP luminescence (AID 2303);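 note: 0% = DMSO wells and 100% = digitonin-killed cells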
Conditions: HepG2 viability, 24-48 h, at 10 µM, stronger effect = higher value

SMILES	inhibition
Cc1[nH]c(C)c(-c2ccc(OCCCc3ccccn3)cc2)c(=O)c1Br	-8% (inactive)
Cc1ccc2[nH]c3c(NCCN(C)C)ncnc3c2c1	9% (inactive)
Cc1cccc2[nH]c(-c3ccc(-c4cccc(NC(=O)c5cccc(C(N)=O)c5)c4)cc3)nc12	14% (inactive)
Cc1cccc(C)c1OC(=O)[C@@H](C)[C@@H](O)C1(Sc2ccccc2)CCN(C)CC1	23% (inactive)
N#Cc1ccc(-c2ccc(C(=O)NCC3CCN(CCN4CCC(c5ccc6c(c5OCC(N)=O)CCCC6)CC4)CC3)cc2)cc1	56% (active)
Cc1ccc(CN2CCCCC(NC(=O)c3cc4ccccc4s3)C2)cc1 (configuration not stated)	9% (inactive)
CCCN(CCC)CCOc1ccc(C(O)(C#CC(O)(c2ccc(OCCN(CCC)CCC)cc2)c2cccc(Cl)c2)c2cccc(Cl)c2)cc1 (configuration not stated)	100% (active)
CC(C#N)Cc1ccc(-c2cnc(N)c3cc(-c4ccnc(N)n4)ccc23)cc1 (configuration not stated)	56% (active)
O=C(/C=C/c1ccc(C(F)(F)F)cc1)NCCCCCN1CCN(C(=O)Nc2ccc(F)c(Cl)c2)CC1	35% (inactive)
O=C(NCC1CCN(CCN2CCc3ccc4c(c3C2)OCO4)CC1)c1ccc(-c2ccc(C(F)(F)F)cc2)cc1	66% (active)
CCNc1cc(C)nc(Nc2ccc(NC(=O)c3ccco3)cc2)n1	24% (inactive)
CN(C)Cc1cccc(-c2cnc(N)c(-c3nc4ccc(S(C)(=O)=O)cc4[nH]3)c2)c1	27% (inactive)
O=c1ccc(-c2nc3cc(Cl)c(Cl)cc3n2Cc2ccc(Cl)cc2Cl)c[nH]1	-8% (inactive)
CCc1c(C)nc(-n2nc(C)cc2NC(=O)c2cccc3ccccc23)[nH]c1=O	39% (inactive)
COc1ccc2c(=O)c3ccc(OC)cc3[nH]c2c1	12% (inactive)
NS(=O)(=O)c1ccccc1Nc1nc(Nc2ccc(N3CCOCC3)cc2)nc2c1CCC2	21% (inactive)
Nc1nonc1-c1nc2c(-c3cccc(Cl)c3)nccc2n1CCCNC(=O)Cc1ccc(Cl)cc1	-4% (inactive)
Cc1ccc(O)c(C(=O)c2cnc3c(c2)c(-c2ccc(F)cc2)c(C#N)c(=O)n3C)c1	17% (inactive)
Cc1noc(C)c1-c1cccc(CNCc2ccc(-c3ccc(-c4nc5ccc(C(F)(F)F)cc5[nH]4)s3)cc2)c1	54% (active)
COc1ccc2nccc(N3CCC(O)(CCNCc4ccc5c(n4)NC(=O)CO5)CC3)c2n1	18% (inactive)

SMILES	inhibition
COc1ccc(NC(=O)[C@H](Cc2ccccc2)Nc2cc(C)nc(NCCN3CCCC3)n2)cc1	15% (inactive)
CCOc1cc2ncnc(Nc3cc(Cl)c(Cl)c(Cl)c3)c2cc1OCC	11% (inactive)
Cc1cccc(Nc2nccc(NCC(O)c3ccc(C(F)(F)F)cc3)n2)c1 (configuration not stated)	11% (inactive)
Cn1cncc1C(=O)Nc1cccc(-c2ccc(-c3nc4ccccc4[nH]3)cc2)c1	-5% (inactive)
CCN(CC)CC(O)Cc1c2ccc([N+](=O)[O-])cc2nc2cc(OC)c(OC)cc12 (configuration not stated)	41% (inactive)
O=C(Nc1ccccc1F)NC1CCN(c2ccnc(Nc3ccc(F)cc3)n2)C1 (configuration not stated)	0% (inactive)
O=C(NCCN1CCN(S(=O)(=O)c2ccc(OC3CCNCC3)c(Br)c2)CC1)c1ccc(Cl)c(Cl)c1	1% (inactive)
O=C(/C=C/c1ccc(Cl)c(Cl)c1)NCCCCCCN1CCCN(C(=O)Nc2ccc(Cl)c(C(F)(F)F)c2)CC1	25% (inactive)
C[C@@H](Oc1cc(-n2cnc3ccc(OCC4CCN(S(C)(=O)=O)CC4)cc32)sc1C(N)=O)c1ccccc1C(F)(F)F	31% (inactive)
c1cc(CNCC2CCCO2)cc(-c2ccc(-c3nc4ccccc4[nH]3)s2)c1 (configuration not stated)	8% (inactive)
COC(=O)c1cccc(CNCc2ccc(-c3ccc(-c4nc5c(C)cccc5[nH]4)s3)cc2)c1	3% (inactive)
COc1ccc(NC(=O)NC2CCN(CCCOc3cc(C)nc4ccccc34)CC2)cc1OC	3% (inactive)
COc1cccc(NC(=O)c2ccc(NCCCN3CCC(C)CC3)c([N+](=O)[O-])c2)c1	9% (inactive)
Nc1c2ccccc2nc2cc(Cl)ccc12	24% (inactive)
COc1ccc2nccc(N3CCC(CCNCc4ccc5c(n4)NC(=O)CO5)CC3)c2n1	19% (inactive)
Cc1cc(N(C)C)nc(Nc2ccc(NC(=O)c3ccccc3C)cc2)n1	-5% (inactive)
CN1CCN(c2cc(NC(=O)c3ccc(-c4ccc(Cl)cc4)cc3)ccc2Cl)CC1	30% (inactive)
Oc1ccc(CCNc2nc(N/N=C/C=C/c3ccc(Cl)cc3)nc(N3CCNCC3)n2)cc1	17% (inactive)
COc1ccc2nccc(N3CCC(SCCNCc4cc5c(cn4)OCCO5)C3)c2n1 (configuration not stated)	30% (inactive)
COc1ccc2nccc([C@@H](O)CN3CCC(NCc4ccc5c(c4)NC(=O)CO5)CC3)c2c1	1% (inactive)
